Each structure is given as a SMILES string. Compounds without any hit were thinned out: in the full panel of roughly 79,000, 15% have a hit. Activity calls are given as the source filed them. Rule as the data show it: active = growth inhibition above about 70%; inactive = the rest. Where a SMILES comes first, the peptide text is derived from it. The star is where a group is joined. Boc = CC(C)(C)OC(=O)*; tBu = CC(C)(C)*

The test can be described thus: NCI Yeast Anticancer Drug Screen. Data for the rad50 strain (AID 155).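 Also: 0% = growth of vehicle-only cultures of the same strain.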 The following applies: S. cerevisiae rad50 strain growth inhibition; at 50.0 µM; active compounds read high. A digest of the protocol: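 Readout: growth inhibition relative to vehicle-treated cultures. Compound exposure was carried out in a genetically defined yeast strain deficient in DNA damage repair.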
`Cc1sc2nc(N(C)C)oc(=O)c2c1C`: the growth inhibition is 28.8% (inactive).

In the case of `Cc1ccc(S(=O)(=O)NN=C2C(C)(C)C(=O)C2(C)C)cc1`, the growth inhibition is -1.5% (inactive).

Consider `Cc1ccc(OC(=O)NC(C)(C)C)cc1`, for which the growth inhibition was 0.8% (inactive).

Regarding `OC1c2ccccc2-c2ccccc21`, the growth inhibition was 35.6% (inactive).

As for `O=C(CNC(=O)c1ccccc1)Nc1ccc([N+](=O)[O-])cc1`, the growth inhibition is 15.2% (inactive).

As to `O=[N+]([O-])c1ccc(N/N=C/C(Br)(Br)Br)c([N+](=O)[O-])c1`, the growth inhibition was -5.85% (inactive).

With `O=C1C(NS(=O)(=O)c2ccccc2)=C(N(Cc2ccccc2)Cc2ccccc2)C(=O)c2ccccc21`, the growth inhibition was 9.1% (inactive).

Consider `O=c1c2ccccc2[nH]c2ccc(Br)cc12`, for which the growth inhibition was 8.25% (inactive).

With `CC(=O)Nc1ccc(NC(=O)Nc2cc(Cl)ccc2C)cc1`, the growth inhibition is 14.3% (inactive).

With `Cc1ccc2nc(-c3ccc(-c4nc5ccc(C)cc5o4)c(O)c3)oc2c1`, the growth inhibition is -36.3% (inactive).

On to `CCN/C(C)=C\C(=O)OCC`, for which the growth inhibition was -0.9% (inactive).

Take `O=S(=O)(O)c1cc(Cl)c(O)c(Cl)c1`: the growth inhibition was 7.25% (inactive).

Take `Clc1ccc2nc(/C=C/c3ccccc3)ccc2c1`: the growth inhibition is -10.7% (inactive).

On to `O=S(=O)(O)CNc1ccc(Cl)cc1`, for which the growth inhibition was 15.8% (inactive).

Consider `CC(=O)N1CC(=O)N2C(=O)/C(=C/c3ccc(Cl)cc3)N=C12`, for which the growth inhibition is 2.3% (inactive).

On to `Cc1ccc(S(=O)(=O)C(C#N)CCC(=O)c2ccc(Cl)cc2)cc1` (stereo not given), for which the growth inhibition was 6.25% (inactive).

`COc1ccc(N2NC(c3ccccc3)(c3ccccc3)C(C)C2=O)cc1` (stereo not given): the growth inhibition was 48.2% (inactive).

As for `NC(=O)N/N=C1\CCCCC12CCCCC2`, the growth inhibition was 4.3% (inactive).

For `CCCCCCCCCCCCCCCCOc1ccc(Sc2ccc([N+](=O)[O-])cc2)cc1`, the growth inhibition is 44.5% (inactive).

For the molecule `CCC(=O)CC(=O)C(=O)OC`, the growth inhibition is 6.25% (inactive).

`Cc1ccc(S(=O)(=O)C(=S)N(C)N(C)C)cc1`: the growth inhibition is 18.2% (inactive).

Regarding `CC1CCCC2(CN=C(Nc3ccccc3)O2)C1` (stereo not given), the growth inhibition is -13.7% (inactive).

For `O=C(CC(C(=O)c1cccs1)c1cccs1)c1ccsc1` (stereo not given), the growth inhibition is -4.2% (inactive).

Consider `Cc1ccc(NC(=NCCCN(C)C)C(c2ccccc2)c2ccccc2)cc1`, for which the growth inhibition is -2.7% (inactive).

`COc1cc2c(cc1OC)[C@H]1C(COC(=O)Nc3ccccc3)CN1CC2` (stereo not given in full): the growth inhibition is -28.9% (inactive).

Consider `O=c1[nH]c(=O)n(C2OC(COP(=O)(O)OP(=O)(O)OC3OC(CO)C(O)C(O)C3O)C(O)C2O)cc1F` (stereo not given), for which the growth inhibition is 1.15% (inactive).

With `COC1=C2CC(C)CC(OC)C(OC(C)=O)C(C)/C=C(\C)C(OC(N)=O)C(OC)/C=C\C=C(/C)C(=O)NC(=CC1=O)C2=O` (stereo not given), the growth inhibition was 90% (active).

Consider `NS(=O)(=O)c1ncc(C(=O)N2CCN(Cc3ccccc3)CC2)[nH]1`, for which the growth inhibition was -6.15% (inactive).

In the case of `CC(C)(OC(=O)Nc1ccccc1)c1ccc([N+](=O)[O-])cc1`, the growth inhibition was -5% (inactive).

In the case of `CCCOC(=O)c1c(C)c(C)cc(C)c1C`, the growth inhibition was 5.9% (inactive).

`CCOC(=O)Nc1nc(-c2ccc(Br)cc2)cs1`: the growth inhibition was -11.5% (inactive).

As to `O=c1[nH]cc(CCOCc2ccccc2)c(=O)[nH]1`, the growth inhibition is -4.3% (inactive).

`CS(=O)(=O)/C=C/c1ccccc1`: the growth inhibition is -19.4% (inactive).

Consider `c1ccc2c3c([nH]c2c1)CCCCCC3`, for which the growth inhibition was 19.2% (inactive).

In the case of `O=C(O)c1ccccc1C(=O)CC(O)(C(F)(F)F)C(F)(F)F`, the growth inhibition is -20.6% (inactive).

Consider `CSc1ccc2c(c1)Cc1cc(NC(C)=O)ccc1-2`, for which the growth inhibition is 8.8% (inactive).

Turning to `Cc1c(F)c(N)c2c(=O)cc(-c3ccc(N)c(F)c3)oc2c1F`, the growth inhibition is 32.8% (inactive).

Consider `CC(OC(C)(C)C)C(NC(=O)C(N)CCCCNC(=O)OC(C)(C)C)C(=O)NC(Cc1ccccc1)C(=O)O` (stereo not given) (H-Lys(Boc)-Thr(tBu)-Phe-OH; configuration not given here), for which the growth inhibition was -37.3% (inactive).

Regarding `COc1ccc(/C=C\c2cc(OC)c(OC)c(OC)c2)cc1OC`, the growth inhibition was 5.2% (inactive).

In the case of `COc1ccc(NC(=O)Nc2ccc(Cl)cc2C)cc1`, the growth inhibition is -13.4% (inactive).
